Test results from PubChem BioAssay AID2069 (Sanford-Burnham Center for Chemical Genomics, 2009).
Out of some 1,200 compounds screened, about 210 (18%) were called active. These entries were drawn from the full list. A number with no mark means an inactive call. Cut-off read from the data, not from the text of the source: active = inhibition above about 30%; inactive = the rest.

Experiment: HTRF signal interference by compounds, confirmation, artefact control for SUMOylation inhibitor project, biochemical, uHTS (AID 2069)
Details: HTRF interference counterscreen, fluorescence, at 35 µM, hits give high values

SMILES	inhibition
C=CCNc1nc(NCc2ccccc2)c(C#N)c2c1CN(C)CC2	18.9%
Cn1c(C(=O)N2COCC2(C)C)cc2c(=O)n3ccccc3nc21	55.8% (active)
O=[N+]([O-])c1c(NCCO)cc(N2CCCCCC2)c2nonc12	22.4%
O=c1nc2s/c(=C\c3ccco3)c(=O)n2nc1Cc1ccc(F)cc1	-3.1%
C#CCOc1ccc(/C=C2/C(=O)N(c3cccc(C(=O)O)c3)N=C2C)cc1OC	-5.85%
NS(=O)(=O)c1ccc(NC(=O)c2ccc(-c3ccccc3)cc2)cc1	-3.1%
O=C(O)CSc1cc(C(=O)c2ccccc2O)cn2c(=O)c3c(-c4ccccc4)csc3nc12	7.6%
COc1cc2cc(NC(C)=O)cc(NCc3ccccc3)c2cc1OC	-19.9%
CC(=O)c1sc2nc(-c3ccco3)ccc2c1N	48.3% (active)
C=CCn1c(N)c(C(=O)OC(C)(C)C)c2nc3ccccc3nc21	32.7% (active)
CCOCCCN1CN(Cc2ccco2)CNC1=S	39.1% (active)
COc1ccc(/C=N/Nc2cc(N3CCCC3)nc(N3CCCC3)n2)cc1	27.9%
C=CCn1c(NC(=O)c2ccc(Br)o2)c(S(=O)(=O)c2ccccc2)c2nc3ccccc3nc21	8.1%
C=CCn1c(N)c(C(=O)Nc2cccc(C)c2)c2nc3ccccc3nc21	6.4%
O=C(O)CCCN1C(=O)/C(=C/C=C/c2ccco2)SC1=S	11.7%
COc1cc(C2c3c(oc4ccccc4c3=O)C(=O)N2c2nccs2)ccc1O (centres undefined)	7.95%
COc1ccc(-n2c(N)c(C(=O)NCc3ccco3)c3nc4ccccc4nc32)cc1OC	11.5%
COCCn1c(N)c(C(=O)NCc2cccs2)c2nc3ccccc3nc21	28.6%
CC1=C(C(=O)Nc2ccccc2)C(c2ccc(C)cc2)N=C(Nc2nc3ccccc3o2)N1 (centres undefined)	10.2%
CCN(Cc1cc(=O)n2ccsc2n1)c1cccc2ccccc12	1.45%
CCCCNC(=O)Oc1c(Br)cc2sc(=O)oc2c1Br	7.5%
CC1=CC(C)(C)N2C(=O)C(=Nc3ccc(O)cc3)c3cccc1c32	-3.6%
Oc1ccc(/C=N/Nc2cc(N3CCCC3)nc(N3CCCC3)n2)cc1O	42.8% (active)

SMILES	inhibition
COc1ccc(NC(=S)Nc2ccc3nccnc3c2)cc1	8.85%
N#Cc1c(N(CCO)CCO)nc(N)c2c(N)nc3c(c12)CC(=O)N3CC1CCCO1 (centres undefined)	41.8% (active)
Cc1ncc(CO)c(/C=N/NC(=O)c2cc(O)c(O)c(O)c2)c1O	0.4%
CN(C)C=Nc1ccc2nc3c(cc2c1)[nH]c1ccccc13	53.9% (active)
Nc1c(C(=O)Nc2ccc(Br)cc2)sc2nc(-c3ccco3)ccc12	28.9%
O=C(Nc1ccccc1)c1ccc2nc(-c3ccco3)c(-c3ccco3)nc2c1	22.8%
Cc1cnc(C(=O)OCC(=O)c2ccc(F)cc2)cn1	-5.75%
Cc1ccc(-n2c(SCC(=O)N/N=C/c3ccccc3C(=O)O)nnc2-c2ccc(Cl)cc2)cc1	5.25%
COc1ccc(/C=C(\C#N)C(=O)OCC(=O)NCc2ccccc2Cl)cc1	6.4%
COc1ccc2oc(=O)c(C(=O)NCc3ccco3)cc2c1	48.4% (active)
COc1ccc(-n2c(N)c(C(=O)NCC3CCCO3)c3nc4ccccc4nc32)c(OC)c1 (centres undefined)	24.9%
Cc1ccoc1C(=O)NCCCNC(=O)c1occc1C	0.95%
COc1ccc(C2=NN(C(=O)CCCC(=O)O)C(c3cn(-c4ccccc4)nc3-c3ccccc3)C2)cc1 (centres undefined)	4.9%
CC(C)(C)OC(=O)c1c(N)n(CCCN2CCCC2=O)c2nc3ccccc3nc12	41.4% (active)
Cc1cccn2c(=O)c3cc(C#N)c(=NC(=O)c4ccco4)n(Cc4ccco4)c3nc12	23.1%
C=C(C)[C@@H]1CC[C@]2(C(=O)O)CC[C@]3(C)[C@H](CC[C@@H]4[C@@]5(C)CC[C@H](O)C(C)(C)[C@@H]5CC[C@]43C)[C@@H]12	5.35%
O=C1CC(N2CCOCC2)=NN1c1ccc([N+](=O)[O-])cc1	-12.8%
O=C(N/N=C/c1ccc(-c2ccc(Cl)c(C(=O)O)c2)o1)c1cc2c(ccc3ccccc32)o1	50.7% (active)
C=CCn1c(N)c(C(=O)NCC2CCCO2)c2nc3ccccc3nc21 (centres undefined)	42.5% (active)
CCOC(=O)Cn1c(=NC(=O)c2sc3ccccc3c2Cl)sc2cc(S(N)(=O)=O)ccc21	8.1%
CN(C)c1cccc2c(S(=O)(=O)Nc3ccccn3)cccc12	20%
O=C(CNc1cccc2ccccc12)N/N=C/c1ccc([N+](=O)[O-])cc1	-4%
O=C(COC(=O)c1cc(-c2cccs2)nc2ccccc12)NCc1ccco1	16.3%

SMILES	inhibition
Nc1c(N2CCOCC2)cc(Cl)c2nonc12	3%
Cc1nn2c3c(cnc2c1-c1ccc(Cl)cc1)C(=O)CC(c1ccco1)C3 (centres undefined)	-0.9%
O=C(NNc1cc(N2CCOCC2)nc(N2CCOCC2)n1)c1ccc(Cl)c(Cl)c1	-6.9%
O=C(Cc1cc(=O)[nH][nH]1)N/N=C/c1cccc2ccccc12	-6.95%
CN(C)c1cc(N/N=C\c2ccccc2)nc(N(C)C)n1	22.4%
CSc1ccc(-c2cc(=O)c3ccccc3o2)cc1	60.2% (active)
C/C(CCc1ccco1)=N\NC(=O)CNc1cccc2ccccc12	22.1%
Cc1ccc(C(=O)NC2(O)C(=O)c3ccccc3C2=O)cc1C	29.6%
Cc1[nH]n(-c2ccccc2)c(=O)c1/C=N/N(C)c1ccccc1	-31.9%
CC(=O)NC1C(=O)N(CCN2CCOCC2)c2ccc(F)cc21 (centres undefined)	28.6%
Nc1c(C(=O)NCc2ccco2)c2nc3ccccc3nc2n1CCc1ccccc1	11%
O=C(/C=C/c1ccco1)Nc1cccc2cccnc12	2.9%
NNC(=O)c1oc2nc(-c3cccs3)cc(-c3ccco3)c2c1N	12.8%
O=[N+]([O-])c1ccc(C2Nc3cccc4cccc(c34)N2)cc1	-5.1%
CN(C)c1cccc2c(S(=O)(=O)N3CCCC3)cccc12	36.4% (active)
Cc1cc(=O)n2[nH]c(N)c(N=Nc3ccccc3F)c2n1	-14.7%
Cc1ccc(S(=O)(=O)n2ccc(OC(=O)c3cccs3)n2)cc1	0.25%
CN(C)S(=O)(=O)c1cc(NC(=O)CNCc2ccccc2)ccc1Cl	-6%
CN1C(=O)c2cccc3c(S(=O)(=O)NCCc4ccccc4)ccc1c23	45% (active)
CCCCC(=O)NC(c1ccccc1Cl)c1ccc2cccnc2c1O (centres undefined)	-42.6%
COc1ccccc1NC(=O)Cn1c(O)c(N=NC(=O)c2ccccc2O)c2ccccc21	2.2%
CC(=O)C1=C(C)OC2(O)c3ccccc3C(=O)C12O (centres undefined)	-21.7%
CC1=C(C#N)C(=O)NC(=O)/C1=C/c1ccc(-c2ccc(S(N)(=O)=O)cc2)o1	19.2%

SMILES	inhibition
O=c1c(C(c2ccccc2)c2c(O)sc3ccccc3c2=O)c(O)sc2ccccc12	4.95%
COc1ccc2nc3ccccc3nc2c1N	-67.2%
Nc1ccc(N2CCCCC2)c2nonc12	-23.7%
O=[N+]([O-])c1cccc(S(=O)(=O)Nc2nc3ccccc3nc2Nc2cccc(S(=O)(=O)N3CCCCC3)c2)c1	-17.1%
CCOC(=O)c1c(NC(=O)C2C3C=CC(CC3)C2C(=O)O)sc(C)c1CC (centres undefined)	0.4%
CCOC(=O)c1nn(-c2ccc3c(c2)CCN3C(C)=O)cc1O	48.8% (active)
Cc1ccc(NC2=CC(=O)CC(c3ccco3)C2)c(N)c1 (centres undefined)	1%
COc1ccc(/C=C2/C(=O)N(c3ccccc3)N=C2C)cc1OC	-0.35%
COCCNC(=O)c1c(N)n(CCCn2ccnc2)c2nc3ccccc3nc12	40% (active)
CCc1ccccc1NC(=O)Nc1cccn(Cc2ccccc2F)c1=O	-9.65%
CCN(CC)C(=O)COc1ccc2oc(-c3ccco3)cc(=O)c2c1	43.6% (active)
S=C(NCc1ccc2c(c1)OCO2)Nc1ccc2nsnc2c1	-0.25%
COc1cc2c(cc1OC)-c1cc3ccc4c(c3c[n+]1CC2)OCO4	24.4%
COc1ccc(-c2csc(CCN3N=C(C)CC3=O)n2)cc1	-4.6%
COc1ccc(C(=O)N2CCC(O)(c3ccc(F)cc3)CC2)cc1OC	39% (active)
S=C(Nc1ccc(Cl)cc1)Nc1cccc2cnccc12	1.3%
Cc1ccc(NC(=O)CN2C(=O)S/C(=C\c3ccc(-c4cccc(C(=O)O)c4C)o3)C2=O)cc1C	26.3%
CC(=O)C1C(=O)C=C(c2ccco2)CC1c1ccccc1 (centres undefined)	0.4%
O=C1/C(=C/c2ccco2)Oc2c1ccc(O)c2CN1CCCCC1	37.6% (active)
Cc1ccc(N/N=C2\CC(=O)c3ccccc32)cc1Cl	-12%
